Results on six molecules are retold here after PubChem BioAssay (EPA / NIEHS).

Assay [1] in a line: ATG_NFI_CIS: Attagene CIS-FACTORIAL HepG2 Assay for human Nuclear Factor I (NFI) (AID 2282989). The following applies: HepG2 cis-regulatory reporter, NFI response element transcription; actives raise or lower the signal. Put shortly:
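Reporter transcription driven by endogenous transcription factors in HepG2 cells; 24 h treatment. Quantitation by labelled RT-PCR fragments on capillary electrophoresis, gain- or loss-of-signal relative to DMSO.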

The target in assay [2] is Myc proto-oncogene protein (Homo sapiens) (UniProt P01106). Nature of the assay: ATG_Myc_CIS: Attagene CIS-FACTORIAL HepG2 Assay for human Myelocytomatosis (Myc) Proto-Oncogene Transcription Factor (AID 2282990). The following applies: HepG2, Attagene cis-reporter transcription factor activity; actives raise or lower the signal. The procedure, abridged:
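DMSO-normalised, bidirectionally fitted reporter mRNA signal. HepG2 cells transfected with cis reporter constructs, treated 24 h; transcripts detected by RT-PCR, 6-FAM primer extension and CE.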

Assay [3] is described as follows: ATG_NF_kB_CIS: Attagene CIS-FACTORIAL HepG2 Assay for human Nuclear Factor Kappa B (NF-kB) (AID 2282991). The following applies: HepG2 Attagene cis-factorial NF-kB reporter mRNA; actives raise or lower the signal. Put shortly: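 Read-out: reporter transcript levels quantified by RT-PCR plus capillary electrophoresis of 6-FAM-labelled, HpaI-cut fragments. Transfected HepG2 cells, 24 h compound exposure, endogenous NF-kB-driven cis element; gain or loss scored versus DMSO.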

Assay [4] can be described thus: ATG_NRF2_ARE_CIS: Attagene CIS-FACTORIAL HepG2 Assay for human Nuclear Factor Erythroid 2 Related Factor 2 (NFR2) response to Antioxidant Response Elements (ARE) (AID 2282992).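 As to AC50: reporter mRNA level measured by RT-PCR and capillary electrophoresis fluorescence.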 The settings on record: HepG2 Attagene ARE/NRF2 reporter, transcription factor activity; actives raise or lower the signal. The procedure, abridged:
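HepG2 cells transiently transfected with multiplexed cis-element reporter constructs, 24 h after chemical dosing; reporter mRNA quantified by RT-PCR, fluorescent primer extension, HpaI digestion and capillary electrophoresis. Bidirectional fit relative to DMSO.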

Assay [5] can be described thus: BSK_3C_TissueFactor: BioMAP Diversity Plus: 3C Assay for Tissue Factor Biomarker Activity (AID 2282997). The following applies: BioMAP 3C HUVEC, tissue factor biomarker readout; actives raise or lower the signal. Put shortly:
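HUVEC were treated 24 h, then surface tissue factor measured by ELISA and fitted bidirectionally against DMSO. Parallel SRB total-protein staining assessed overt cytotoxicity at the same time point.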

Assay [6] can be described thus: BSK_3C_uPAR: BioMAP Diversity Plus: 3C Assay for Urokinase-type plasminogen activator receptor (uPAR) Biomarker Activity (AID 2282998). The following applies: BioMAP 3C HUVEC, uPAR biomarker ELISA; actives raise or lower the signal. Put shortly: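 Readout: ELISA for surface uPAR. System: human umbilical vein endothelial primary cells, 24 h after chemical exposure. Analysis: bidirectional fit, DMSO baseline.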

A short description of assay [7]: BSK_3C_VCAM1: BioMAP Diversity Plus: 3C Assay for Vascular cell adhesion molecule 1 (VCAM1) Biomarker Activity (AID 2282999). The following applies: BioMAP 3C HUVEC, VCAM1 ELISA, cytokine-stimulated; actives raise or lower the signal. The procedure, abridged:
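Human umbilical vein endothelial cells were dosed with compound for 24 h, after which cell-surface VCAM-1 was quantified by ELISA. Bidirectional curve fitting used DMSO as negative control and activity baseline.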

Assay [8] can be described thus: BSK_4H_Eotaxin3: BioMAP Diversity Plus: 4H Assay for Eotaxin 3 Biomarker Activity (AID 2283000).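 Also: CCL26 protein level quantified by ELISA in parallel with SRB cytotoxicity check.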 The settings on record: primary human endothelial cells (HUVEC); actives raise or lower the signal. Put shortly:
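Eotaxin-3 (CCL26) levels were measured by ELISA in HUVEC primary cultures 24 h post-dosing. Gain or loss of signal was fitted in both directions, with DMSO serving as baseline and negative control.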

Assay [9] deals with human Peroxisome Proliferator-activated Receptor alpha (PPARa), PPARA (gene 5465) (UniProt Q07869). Nature of the assay: ATG_PPARa_TRANS: Attagene TRANS-FACTORIAL HepG2 Assay for human Peroxisome Proliferator-activated Receptor alpha (PPARa) (AID 2283001; active = hit-call score of the fitted dose curve at least 0.9, where 1 is the maximum). The procedure, abridged:
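Gain-of-signal endpoint: reporter mRNA induction relative to DMSO, detected by fluorescent RT-PCR and capillary electrophoresis. HepG2 cells transiently carried GAL4-UAS-driven reporter units plus NR-Gal4 fusion; exposure lasted 24 h.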

Read-out in assay [10]: Intercellular Adhesion Molecule 1 (ICAM1), ICAM1 (gene 3383)
Nature of the assay: BSK_3C_ICAM1: BioMAP Diversity Plus: 3C Assay for Intercellular Adhesion Molecule 1 (ICAM1) Biomarker Activity (AID 2283003). The settings on record: primary human endothelial cells (HUVEC); actives raise or lower the signal. The procedure, abridged: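 HUVEC primary cells stimulated under 3C conditions; ICAM1 measured by ELISA 24 h after compound dosing. Curves fitted bidirectionally against the DMSO baseline. Overt cytotoxicity checked by SRB staining of parallel cultures.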

Assay [11] concerns the target human Retinoic Acid Receptor beta (RARb), RARB (gene 5915) (UniProt P10826). Nature of the assay: ATG_RARb_TRANS: Attagene TRANS-FACTORIAL HepG2 Assay for human Retinoic Acid Receptor beta (AID 2283004; active = hit-call score of the fitted dose curve at least 0.9, where 1 is the maximum). Put shortly: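 HepG2 cells were transiently transfected with GAL4-UAS reporter units that report activity of exogenous chimeric NR-Gal4 proteins, then exposed to compound for 24 h. Reporter mRNA was quantified by RT-PCR with capillary electrophoresis fluorescence, as gain of signal over DMSO.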

Assay [12] is described as follows: BSK_3C_Proliferation: Cell Proliferation Assessment in the BioMAP Diversity Plus: 3C Assay (AID 2283006). The settings on record: primary human endothelial cells (HUVEC). The procedure, abridged: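 Subconfluent HUVEC (3C system) cultured with chemical; relative cell number read at 48 h by sulforhodamine B total-protein staining (0.1% SRB after 10% TCA fixation, 560 nm). Bidirectional fit relative to DMSO.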

Assay [13] can be described thus: ATG_Oct_MLP_CIS: Attagene CIS-FACTORIAL HepG2 Assay for human Octamer-Binding Transcription Factor (Oct) (AID 2282993). The settings on record: HepG2 Attagene cis-factorial Oct reporter, mRNA; actives raise or lower the signal. The procedure, abridged:
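Transfected HepG2 cells, 24 h treatment. Reporter mRNA quantified by RT-PCR–capillary electrophoresis; bidirectional fitting against DMSO.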

In assay [14] the target is Nuclear receptor subfamily 1 group I member 2 (Homo sapiens) (UniProt O75469). Kind of assay: ATG_PXR_TRANS: Attagene TRANS-FACTORIAL HepG2 Assay for human Pregnane X Receptor (PXR) (AID 2283008; active = hit-call score of the fitted dose curve at least 0.9, where 1 is the maximum). Put shortly: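 HepG2 cells transiently transfected with GAL4-UAS reporter units and PXR-Gal4 chimera, exposed 24 h. Reporter mRNA quantified by RT-PCR, fluorescent labelling, HpaI digestion and capillary electrophoresis; gain of signal vs DMSO.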

The target in assay [15] is human RAR-related Orphan Receptor beta (RORb), RORB (gene 6096) (UniProt Q92753). Kind of assay: ATG_RORb_TRANS: Attagene TRANS-FACTORIAL HepG2 Assay for human RAR-related Orphan Receptor beta (RORb) (AID 2283010; active = hit-call score of the fitted dose curve at least 0.9, where 1 is the maximum). The procedure, abridged:
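HepG2 cells transiently transfected with GAL4-UAS reporter units expressing chimeric NR-Gal4 protein; reporter mRNA measured 24 h after dosing by RT-PCR, 6-FAM labelling and capillary electrophoresis. Gain-of-signal fitted relative to DMSO baseline.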

The target in assay [16] is Retinoic acid receptor alpha (Homo sapiens) (UniProt P10276). Kind of assay: ATG_RARa_TRANS: Attagene TRANS-FACTORIAL HepG2 Assay for human Retinoic Acid Receptor alpha (RARa) (AID 2283005; active = hit-call score of the fitted dose curve at least 0.9, where 1 is the maximum). The procedure, abridged:
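HepG2 cells transiently transfected with multiple reporter units expressing chimeric RARα-GAL4 fusion, with GAL4-UAS-driven reporters. After 24 h compound exposure, reporter mRNA induction quantified by RT-PCR and capillary electrophoresis with fluorescent labeling; gain-of-signal fitted relative to DMSO control.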

In assay [17] the target is Peroxisome proliferator-activated receptor gamma (Homo sapiens) (UniProt P37231). Nature of the assay: ATG_PPARg_TRANS: Attagene TRANS-FACTORIAL HepG2 Assay for human Peroxisome Proliferator-activated Receptor-gamma (PPARg) (AID 2283007; active = hit-call score of the fitted dose curve at least 0.9, where 1 is the maximum). Put shortly: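 Read-out: reporter mRNA induction, detected by fluorescence after RT-PCR and capillary electrophoresis. Transiently transfected human HepG2 liver cells carrying a chimeric NR-Gal4 construct were dosed for 24 h; activity was fitted upward relative to DMSO.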

Assay [18] deals with Cellular tumor antigen p53 (Homo sapiens) (UniProt P04637). Nature of the assay: ATG_p53_CIS: Attagene CIS-FACTORIAL HepG2 Assay for human p53 Transcription Factor (AID 2282994). The settings on record: HepG2 p53 cis-element reporter, Attagene mRNA; actives raise or lower the signal. The procedure, abridged: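 HepG2 cells transiently transfected with cis-regulated multiple reporter transcription units, dosed 24 h. Reporter mRNA measured by RT-PCR, 6-FAM primer extension, HpaI digestion and capillary electrophoresis; bidirectional fit relative to DMSO.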

The target in assay [19] is human Peroxisome Proliferator-activated Receptor delta (PPARd), PPARD (gene 5467) (UniProt Q03181). Nature of the assay: ATG_PPARd_TRANS: Attagene TRANS-FACTORIAL HepG2 Assay for human Peroxisome Proliferator-activated Receptor delta (PPARd) (AID 2283002; active = hit-call score of the fitted dose curve at least 0.9, where 1 is the maximum). The procedure, abridged: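 Measured quantity: GAL4-UAS reporter transcript induction in HepG2 after 24 h chemical dosing, with NR-Gal4 chimeras supplied by transient transfection. Detection by RT-PCR and capillary electrophoresis; upward fit against DMSO.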

In assay [20] the target is human Retinoic Acid Receptor gamma (RARg), RARG (gene 5916) (UniProt P13631). Nature of the assay: ATG_RARg_TRANS: Attagene TRANS-FACTORIAL HepG2 Assay for human Retinoic Acid Receptor gamma (RARg) (AID 2283009; active = hit-call score of the fitted dose curve at least 0.9, where 1 is the maximum). The procedure, abridged:
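HepG2 transiently transfected with GAL4-UAS reporter units and chimeric NR-Gal4 constructs; 24 h compound exposure. Reporter mRNA quantified by RT-PCR, FAM labeling, HpaI digestion and capillary electrophoresis; gain-of-signal versus DMSO.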

Results filed as inconclusive are left out. The source made the active and inactive calls. The calls were made as follows, unless noted: active = hit-call score of the fitted dose curve at least 0.9, where 1 is the maximum; inactive = score below 0.9.

Chain of human RAR-related Orphan Receptor beta (RORb), RORB (gene 6096) (Q92753 whole entry, looked up, the tested form may be a part): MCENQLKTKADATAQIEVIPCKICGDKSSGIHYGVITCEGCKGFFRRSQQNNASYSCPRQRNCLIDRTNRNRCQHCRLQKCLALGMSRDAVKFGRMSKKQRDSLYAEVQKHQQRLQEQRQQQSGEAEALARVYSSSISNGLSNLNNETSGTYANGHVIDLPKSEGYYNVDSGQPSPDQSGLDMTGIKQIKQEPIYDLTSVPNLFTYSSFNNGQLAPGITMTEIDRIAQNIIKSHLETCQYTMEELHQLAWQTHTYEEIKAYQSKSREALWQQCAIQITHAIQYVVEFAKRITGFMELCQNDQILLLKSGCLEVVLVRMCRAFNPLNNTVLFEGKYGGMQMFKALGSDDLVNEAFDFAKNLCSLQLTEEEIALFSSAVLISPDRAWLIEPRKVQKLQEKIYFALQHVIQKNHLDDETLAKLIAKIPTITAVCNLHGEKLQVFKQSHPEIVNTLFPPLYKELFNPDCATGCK
Chain of human Peroxisome Proliferator-activated Receptor alpha (PPARa), PPARA (gene 5465) (Q07869 whole entry, looked up, the tested form may be a part): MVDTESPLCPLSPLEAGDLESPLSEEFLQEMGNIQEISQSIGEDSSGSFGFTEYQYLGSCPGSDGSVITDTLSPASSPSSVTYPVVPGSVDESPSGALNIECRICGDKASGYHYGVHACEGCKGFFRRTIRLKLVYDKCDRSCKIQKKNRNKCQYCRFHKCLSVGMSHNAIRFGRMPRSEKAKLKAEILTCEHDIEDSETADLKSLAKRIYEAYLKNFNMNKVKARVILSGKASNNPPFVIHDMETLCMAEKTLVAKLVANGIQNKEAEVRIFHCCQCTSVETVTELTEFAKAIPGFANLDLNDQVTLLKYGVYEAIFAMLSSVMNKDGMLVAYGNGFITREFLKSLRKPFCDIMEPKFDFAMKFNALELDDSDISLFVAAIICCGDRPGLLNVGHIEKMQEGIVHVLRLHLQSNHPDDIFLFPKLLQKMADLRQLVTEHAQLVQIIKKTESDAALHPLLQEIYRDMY
Chain of Nuclear receptor subfamily 1 group I member 2 (Homo sapiens) (O75469 whole entry, looked up, the tested form may be a part): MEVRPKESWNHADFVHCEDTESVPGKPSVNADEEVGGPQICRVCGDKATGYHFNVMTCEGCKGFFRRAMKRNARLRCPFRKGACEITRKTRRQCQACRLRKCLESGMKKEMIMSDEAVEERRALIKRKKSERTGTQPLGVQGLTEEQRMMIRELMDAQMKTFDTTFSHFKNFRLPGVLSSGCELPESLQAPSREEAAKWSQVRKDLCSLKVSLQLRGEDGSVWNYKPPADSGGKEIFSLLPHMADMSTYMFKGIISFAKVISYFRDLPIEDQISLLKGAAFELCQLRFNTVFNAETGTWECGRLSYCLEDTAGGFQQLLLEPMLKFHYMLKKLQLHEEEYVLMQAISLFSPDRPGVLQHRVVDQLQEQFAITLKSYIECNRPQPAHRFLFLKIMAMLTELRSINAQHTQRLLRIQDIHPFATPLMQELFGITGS
Chain of Retinoic acid receptor alpha (Homo sapiens) (P10276 whole entry, looked up, the tested form may be a part): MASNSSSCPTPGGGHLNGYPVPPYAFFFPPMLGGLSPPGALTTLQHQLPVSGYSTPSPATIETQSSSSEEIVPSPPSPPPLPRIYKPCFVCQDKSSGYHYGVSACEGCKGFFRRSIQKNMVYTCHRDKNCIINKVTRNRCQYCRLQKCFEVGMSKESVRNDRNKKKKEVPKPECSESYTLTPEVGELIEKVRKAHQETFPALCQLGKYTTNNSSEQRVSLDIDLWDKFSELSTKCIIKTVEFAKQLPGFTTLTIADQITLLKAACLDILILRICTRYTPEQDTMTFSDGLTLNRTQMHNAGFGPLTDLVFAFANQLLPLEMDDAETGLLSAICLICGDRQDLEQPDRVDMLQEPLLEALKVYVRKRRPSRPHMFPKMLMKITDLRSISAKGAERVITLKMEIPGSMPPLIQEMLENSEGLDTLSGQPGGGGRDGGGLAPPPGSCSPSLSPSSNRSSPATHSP
Chain of Myc proto-oncogene protein (Homo sapiens) (P01106 whole entry, looked up): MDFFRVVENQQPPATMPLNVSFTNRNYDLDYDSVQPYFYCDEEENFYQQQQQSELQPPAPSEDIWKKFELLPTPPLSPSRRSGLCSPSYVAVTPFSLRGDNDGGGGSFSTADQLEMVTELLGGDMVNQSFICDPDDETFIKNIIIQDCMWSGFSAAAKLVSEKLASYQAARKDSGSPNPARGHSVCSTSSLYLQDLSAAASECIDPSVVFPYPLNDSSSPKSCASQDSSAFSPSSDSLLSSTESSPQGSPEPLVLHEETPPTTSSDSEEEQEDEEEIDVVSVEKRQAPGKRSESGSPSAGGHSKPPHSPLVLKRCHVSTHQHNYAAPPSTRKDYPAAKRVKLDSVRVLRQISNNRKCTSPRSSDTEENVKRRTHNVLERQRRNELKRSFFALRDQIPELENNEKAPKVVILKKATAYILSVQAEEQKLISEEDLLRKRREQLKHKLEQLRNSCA
Chain of Peroxisome proliferator-activated receptor gamma (Homo sapiens) (P37231 whole entry, looked up, the tested form may be a part): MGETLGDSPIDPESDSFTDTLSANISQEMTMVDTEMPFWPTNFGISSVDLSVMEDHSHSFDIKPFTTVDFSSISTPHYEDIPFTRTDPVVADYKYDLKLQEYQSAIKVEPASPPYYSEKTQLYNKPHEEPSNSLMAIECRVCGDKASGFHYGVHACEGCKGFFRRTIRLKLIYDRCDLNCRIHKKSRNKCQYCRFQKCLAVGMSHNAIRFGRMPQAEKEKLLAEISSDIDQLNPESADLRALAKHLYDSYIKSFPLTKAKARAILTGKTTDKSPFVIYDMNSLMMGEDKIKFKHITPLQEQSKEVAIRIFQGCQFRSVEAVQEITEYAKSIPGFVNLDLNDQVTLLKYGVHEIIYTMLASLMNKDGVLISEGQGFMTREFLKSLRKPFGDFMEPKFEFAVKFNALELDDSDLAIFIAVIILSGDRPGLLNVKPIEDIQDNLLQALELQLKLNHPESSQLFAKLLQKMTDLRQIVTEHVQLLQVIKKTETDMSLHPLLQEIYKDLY
Chain of human Retinoic Acid Receptor beta (RARb), RARB (gene 5915) (P10826 whole entry, looked up, the tested form may be a part): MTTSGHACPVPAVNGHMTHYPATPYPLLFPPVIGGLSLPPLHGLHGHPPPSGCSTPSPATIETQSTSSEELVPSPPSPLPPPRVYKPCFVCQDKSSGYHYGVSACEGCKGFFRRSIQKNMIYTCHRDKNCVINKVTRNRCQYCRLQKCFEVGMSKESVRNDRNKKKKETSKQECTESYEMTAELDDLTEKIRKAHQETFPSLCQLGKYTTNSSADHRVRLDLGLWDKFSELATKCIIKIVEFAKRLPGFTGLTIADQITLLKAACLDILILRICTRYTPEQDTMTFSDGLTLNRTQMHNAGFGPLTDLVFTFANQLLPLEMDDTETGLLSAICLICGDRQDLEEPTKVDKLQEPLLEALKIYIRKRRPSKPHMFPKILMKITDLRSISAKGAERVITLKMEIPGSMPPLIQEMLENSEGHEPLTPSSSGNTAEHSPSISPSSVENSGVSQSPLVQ
Chain of human Peroxisome Proliferator-activated Receptor delta (PPARd), PPARD (gene 5467) (Q03181 whole entry, looked up, the tested form may be a part): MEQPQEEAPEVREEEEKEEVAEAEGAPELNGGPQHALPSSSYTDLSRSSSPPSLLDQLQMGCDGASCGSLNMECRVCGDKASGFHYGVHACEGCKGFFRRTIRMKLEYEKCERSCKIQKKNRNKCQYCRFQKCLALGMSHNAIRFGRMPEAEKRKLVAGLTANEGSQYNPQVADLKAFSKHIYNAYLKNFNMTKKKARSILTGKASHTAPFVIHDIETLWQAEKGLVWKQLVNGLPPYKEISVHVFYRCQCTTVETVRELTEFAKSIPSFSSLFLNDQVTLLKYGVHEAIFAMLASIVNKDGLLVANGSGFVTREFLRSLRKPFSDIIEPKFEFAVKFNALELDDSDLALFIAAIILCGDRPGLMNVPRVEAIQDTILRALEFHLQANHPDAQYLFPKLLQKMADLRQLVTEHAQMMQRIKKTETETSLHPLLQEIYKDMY
Chain of Cellular tumor antigen p53 (Homo sapiens) (P04637 whole entry, looked up): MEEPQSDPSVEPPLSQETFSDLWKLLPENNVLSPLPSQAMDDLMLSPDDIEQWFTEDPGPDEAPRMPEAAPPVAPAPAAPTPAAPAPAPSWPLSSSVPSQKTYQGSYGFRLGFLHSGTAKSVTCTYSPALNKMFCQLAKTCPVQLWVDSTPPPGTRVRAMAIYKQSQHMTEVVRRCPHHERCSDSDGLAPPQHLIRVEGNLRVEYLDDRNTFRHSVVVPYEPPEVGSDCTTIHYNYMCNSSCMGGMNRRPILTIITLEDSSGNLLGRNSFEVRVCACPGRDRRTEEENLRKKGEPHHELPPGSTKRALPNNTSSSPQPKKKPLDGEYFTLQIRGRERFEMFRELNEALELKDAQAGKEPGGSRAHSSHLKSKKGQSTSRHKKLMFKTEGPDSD
Chain of human Retinoic Acid Receptor gamma (RARg), RARG (gene 5916) (P13631 whole entry, looked up, the tested form may be a part): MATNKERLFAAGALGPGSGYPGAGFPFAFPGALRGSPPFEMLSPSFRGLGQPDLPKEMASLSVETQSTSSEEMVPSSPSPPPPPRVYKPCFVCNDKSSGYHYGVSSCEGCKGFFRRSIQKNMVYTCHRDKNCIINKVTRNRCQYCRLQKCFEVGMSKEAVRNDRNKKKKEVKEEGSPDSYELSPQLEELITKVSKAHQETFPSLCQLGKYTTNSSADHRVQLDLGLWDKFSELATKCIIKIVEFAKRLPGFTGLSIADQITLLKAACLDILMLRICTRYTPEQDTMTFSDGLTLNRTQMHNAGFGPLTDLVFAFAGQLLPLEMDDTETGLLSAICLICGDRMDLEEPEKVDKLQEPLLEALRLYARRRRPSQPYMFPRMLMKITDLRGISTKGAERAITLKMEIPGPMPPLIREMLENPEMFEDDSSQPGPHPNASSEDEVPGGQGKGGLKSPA

For `O=Nc1ccc(O)cc1`, the result in assay [1], in assay [2], in assay [3], in assay [4], in [5] and in assay [6] was inactive. In addition, the result in assay [7], in assay [8], in assay [9], in assay [10], in assay [11] and in assay [12] was inactive.

For the molecule `O=C1CCCC(=O)O1`, the call in assay [1], in [2], in [3], in assay [4], in assay [13] and in [9] was inactive. Besides, the call in assay [11], in assay [14] and in assay [15] was inactive.

On to `CC(=O)OCc1ccco1`, for which the call in assay [1], in assay [2], in [3], in [13], in [16] and in assay [17] was inactive. Further, the call in assay [14] and in [15] was inactive. Besides, the AC50 in [4] was 45.3 µM (active).

`COC(=O)c1sccc1S(N)(=O)=O`: the result in assay [1], in [2], in [3], in [4], in [18] and in assay [9] was inactive. Also, the molecule was called inactive in assay [19], in [16], in [17], in assay [14], in assay [20] and in assay [15].

With `OCCN(CCO)c1ccccc1`, the call in assay [1], in assay [2], in assay [3], in assay [4], in assay [13] and in [9] was inactive. Besides, the molecule was called inactive in assay [16], in assay [17] and in [14].

Turning to `CCOC(=O)CC(C(C)=O)C(C)=O`, the molecule was classed as inactive in [1], in assay [2], in [3], in [13], in [18] and in [9]. The call in [19], in assay [16], in assay [14] and in assay [15] was inactive.
